The supplement of paper PMC6555819

Legend:
Assay in all cases: PBM binding z-score (relative to random genomic background probes); higher = stronger binding; sequences stand for … in GC…GCGATTGACAGCGTAGAATGAAGG
[1] = system: PPARg:RXRa DBDmut IVT, anti-RXR (DBD mutation: RXRa K156A/R161A, NR concentration 270 nM, RXRa partner concentration 90 nM)
Summary of the method: (§1)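 Binding buffer was PBS pH 7.4 with 2% milk, 0.02% Triton X-100, 1 mM DTT, 0.2 mg/mL BSA and 0.4 mg/ml salmon testes DNA. In it, ligand-free nuclear receptor dimers were incubated 1 h on custom Agilent 4×180K protein-binding microarrays carrying double-stranded probes. Antibodies against each partner (one per run) detected binding, and z-scores were calculated against random background probes after regression normalization of scanned fluorescence.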

[2] = system: PPARg:RXRa IVT, anti-PPARg (NR concentration 270 nM, RXRa partner concentration 90 nM)
Summary of the method: as §1

[3] = system: PPARg DBDmut:RXRa IVT, anti-PPARg (DBD mutation: PPARg1 K132A/R137A, NR concentration 270 nM, RXRa partner concentration 90 nM)
Summary of the method: as §1

[4] = system: PPARg DBDmut IVT, anti-PPARg (DBD mutation: PPARg1 K132A/R137A, NR concentration 270 nM)
Summary of the method: as §1

[5] = system: PPARg homodimer (NR concentration 180 nM)
Summary of the method: as §1

[6] = system: PXR:RXRa (NR concentration 270 nM, RXRa partner concentration 90 nM)
Summary of the method: as §1

[7] = system: PXR homodimer (NR concentration 270 nM)
Summary of the method: as §1

[8] = system: RARa:RXR (NR concentration 270 nM, RXRa partner concentration 90 nM)
Summary of the method: as §1

[9] = system: RARa homodimer (NR concentration 270 nM)
Summary of the method: as §1

[10] = system: RARb:RXRa (NR concentration 270 nM, RXRa partner concentration 90 nM)
Summary of the method: as §1

[11] = system: RARb homodimer (NR concentration 270 nM)
Summary of the method: as §1

[12] = system: RARg:RXRa (NR concentration 270 nM, RXRa partner concentration 90 nM)
Summary of the method: as §1

[13] = system: RARg homodimer (NR concentration 270 nM)
Summary of the method: as §1

[14] = system: RXRa DBDmut IVT, anti-RXR (DBD mutation: RXRa K156A/R161A, NR concentration 90 nM)
Summary of the method: as §1

[15] = system: RXRa homodimer (NR concentration 180 nM)
Summary of the method: as §1

[16] = system: THRa:RXRa (NR concentration 90 nM, RXRa partner concentration 90 nM)
Summary of the method: as §1

[17] = system: THRa homodimer (NR concentration 90 nM)
Summary of the method: as §1

[18] = system: VDR homodimer (NR concentration 270 nM)
Summary of the method: as §1

Sequence	PBM binding z-score [1]	PBM binding z-score [2]	PBM binding z-score [3]	PBM binding z-score [4]	PBM binding z-score [5]	PBM binding z-score [6]	PBM binding z-score [7]	PBM binding z-score [8]	PBM binding z-score [9]	PBM binding z-score [10]	PBM binding z-score [11]	PBM binding z-score [12]	PBM binding z-score [13]	PBM binding z-score [14]	PBM binding z-score [15]	PBM binding z-score [16]	PBM binding z-score [17]	PBM binding z-score [18]
TCTGCTAAGTCAACGATGGTCAGCTAATCTGCTA	0.507	-0.186	-0.69	-0.943	-1.18	-0.538	-1.18	-0.422	-1.62	0.171	-0.66	-0.413	-0.169	-0.0661	-0.206	-0.52	-1.37	-1.4
CGAACGAGGTCAAGGACAGTGAATCTCCGCACGC	5.22	5.6	0.997	-0.199	2.14	4.9	0.979	5.15	0.619	5.24	4.19	6.33	6.59	4.23	7.03	4.43	3.19	3.5
CCTACTGGGCCATGCAGAGGTCATTGATCATATG	3.41	4.39	0.533	0.384	2.69	5	1.62	4.75	0.229	3.05	3.99	4.29	2.87	0.291	3.81	3.05	1.12	3.36
ATCACTAGGTAACAAGTTCAGTGAAAGAGAGGAC	5	4.3	1.27	0.914	1.31	1.95	2.35	0.935	1.41	1.8	1.82	1.45	1.49	1.12	0.815	1.54	0.852	2.7
GCTGCTAGGTCAACTGATGGTCAGCTCAAGCTCG	4.88	3.98	-0.00259	-0.768	2.12	1.66	-0.637	2.9	-0.413	4.23	3.67	5.5	5.38	1.62	2.96	3.09	1.25	0.00206
TAGCCTAGGTCAATCAGGGGCCAGTATAGAAAGC	1.74	2.75	-0.205	0.00211	1.32	2.04	-0.411	3.2	-0.673	3.89	3.1	5.75	4.13	0.358	2.51	3.22	0.496	0.332
CGTCAATGTTCAACTAAGGTAACGTAAAGCACGC	0.201	0.781	0.0203	0.928	0.877	0.252	0.0149	1.05	0.784	0.573	0.643	0.459	0.531	0.651	0.456	3.46	2.04	0.309
CCTTACGGGTCACTGACAGGTTAAAGCATTTGGA	3.63	4.02	0.71	0.495	4.09	3.98	0.033	5.21	0.619	3.94	3.06	6.25	5.25	1.51	5.63	2.9	-0.0327	0.937
ACATGTAGGTTAAGGGTCATTCAGGTTGGTTCGC	6.63	7.34	4.14	3.37	4.52	5.46	2.78	5.86	2.44	3.53	3.49	4.68	3.24	2.73	5.95	3.42	2.01	4.91
ATCTCTAGCTAAAGATAGTTCAGTGAATGCAAAT	-0.205	-0.237	1	0.169	0.538	0.463	0.542	0.855	0.543	0.329	0.481	0.461	0.353	-0.2	0.159	0.114	-0.112	0.516
ATATGTAGGTTAAGGGTCATACAGGTTGGTTCGC	7.57	7.96	4.09	2.15	4.5	5.37	1.88	6.2	2.6	3.76	4.12	5.01	3.57	2.4	6.23	3.48	1.48	4.2
CCTCGGAGGACACAAGGTCAGAGCTGTCCGCTTT	0.831	0.883	-1.16	-1.74	1.72	2.35	0.133	2.25	0.096	3.46	3.68	3.85	3.74	0.757	2.07	3.65	1.57	0.992
TCATGTAGGTAAACAGGTGAAAGTCCGTAAGTTA	4.93	5.27	0.599	0.663	1.08	0.463	0.296	0.664	0.834	0.451	0.722	0.133	0.0838	0.975	0.516	0.578	0.226	-0.0362
TCTTGTAGATCAATAGGGGTTAAGAAAGTGCGCT	2.59	1.26	1.26	1.11	1.01	3.87	0.265	2.8	0.509	1.2	1.26	1.07	0.498	1.53	2.18	2.19	0.19	0.671
TCTAGCAGGCCAGAGGGTCAATCAAGAGGTACGG	0.793	0.929	-2.08	-0.99	1.31	1.76	-0.442	2.63	-0.831	2.25	2.63	2.97	2.14	-0.246	2.87	1.62	-0.729	0.802
AGAATGAGGTTATTCAGATCAGGGAATTGCGGTC	3.18	2.64	0.879	0.0193	0.501	1.8	0.717	1.98	0.495	1.68	0.905	1.51	1.13	2.35	2.13	2.51	0.965	1.53
